Hit rate of the full screen: of about 290,000 compounds, about 11,000 (3.8%) were called active.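 The calls were made as follows: active = mean replicate inhibition above about 79%, with every replicate also reaching it (limit read from the data); inconclusive = only one of the two criteria met; inactive = mean below limit and not every replicate reaching it.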 The list comes from a sample in which actives are over-represented; it also holds similar structures and randomly drawn compounds.

FAD-linked sulfhydryl oxidase ALR (Homo sapiens), sequence (P55789 whole entry, looked up): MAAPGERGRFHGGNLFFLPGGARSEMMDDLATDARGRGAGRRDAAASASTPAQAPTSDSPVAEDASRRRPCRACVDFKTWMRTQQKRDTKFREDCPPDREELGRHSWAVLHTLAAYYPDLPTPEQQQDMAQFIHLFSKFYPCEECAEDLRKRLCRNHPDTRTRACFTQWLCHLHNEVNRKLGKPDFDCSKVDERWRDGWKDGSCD

The test addresses FAD-linked sulfhydryl oxidase ALR (Homo sapiens) (UniProt P55789). Briefly: inhibitors of human ALR sulfhydryl oxidase, primary screen, biochemical, H2O2 detection, HRP-luminol luminescence, single point (AID 485317). The following applies: purified ALR, DTT oxidation, hits give high values, concentration not given here.
On to `CN1CCN(/N=C/c2c[nH]c3ccccc23)CC1`, for which the inhibition is 79.3% (active).

`COC(=O)C1=C(c2ccc(Cl)c(C(F)(F)F)c2)C[C@@H]2CC[C@H]1N2C(=O)NC(C)C`: the inhibition is 0.07% (inactive).

`CC(=O)c1ccc(OC(NC(=O)Cc2ccccc2)C(Cl)(Cl)Cl)cc1` (stereo not given): the inhibition was 5.09% (inactive).

Turning to `COC(=O)C1=C(c2cc3ccccc3s2)C[C@@H]2CC[C@H]1N2C(=O)NC(C)C`, the inhibition was 16.9% (inactive).

As for `COC(=O)C1=C(c2ccc(F)cc2OCc2ccccc2)C[C@@H]2CC[C@H]1N2C(=O)NCc1ccc2[nH]ccc2c1`, the inhibition was 5.75% (inactive).

For `COc1ccc(CN2C(=O)NC(=O)/C(=C\c3ccc(OC)c(OC)c3OC)C2=O)cc1`, the inhibition is 20% (inactive).

Regarding `COC(=O)C1=C(c2ccc(Cl)c(C(F)(F)F)c2)C[C@@H]2CC[C@H]1N2C(=O)NC1CC1`, the inhibition is -18.1% (inactive).

Take `COc1ccc(CNCCc2c[nH]c3ccccc23)cc1OC`: the inhibition is 4.28% (inactive).

For `COc1ccc(N2C(=O)/C(=C/c3ccco3)C(=O)NC2=S)cc1`, the inhibition is 97.9% (active).

`C[C@]12CCC3C(CC[C@H]4C[C@@H](O)CC[C@]34C)C1CC[C@@H]2O` (stereo not given in full): the inhibition was -1.96% (inactive).

For the molecule `O=[N+]([O-])c1cnc2ccc3ccccc3c2c1`, the inhibition was -42.1% (inactive).

Take `Cc1c(C(=O)O)cccc1-n1c(C)cc(/C=C2\C(=O)NC(=O)N(c3ccc4c(c3)OCO4)C2=O)c1C`: the inhibition is 12.1% (inactive).

For the molecule `Cc1ccccc1NC(=O)COC(=O)c1cc(C)n(C2CC2)c1C`, the inhibition is 5.99% (inactive).

Turning to `C[C@]12CC[C@H](O)CC1=C([N+](=O)[O-])CC1C2CC[C@@]2(C)C1CC[C@@H]2O` (stereo not given in full), the inhibition was 1.78% (inactive).

Consider `O=C(O)CCn1cc(C=C2C(=O)NC(=S)NC2=O)c(-c2cccc(Br)c2)n1`, for which the inhibition is 99.4% (active).

With `COC(=O)C1=C(c2ccc(F)cc2OCc2ccccc2)C[C@@H]2CC[C@H]1N2C(=O)NCc1ccc(C(C)(C)C)cc1`, the inhibition is -8.86% (inactive).

Regarding `COC(=O)C1=C(c2cccc(OCc3ccccc3)c2)C[C@@H]2CC[C@H]1N2C(=O)NNCc1ccccc1`, the inhibition is -3.1% (inactive).

For the molecule `COC(=O)C1=C(c2ccccc2)C[C@@H]2CC[C@H]1N2C(=O)N1CCCCC1`, the inhibition is -3.97% (inactive).

As for `Cc1ccc(-c2cc(C(=O)N3CCC4(CC3)OCCO4)no2)cc1`, the inhibition was 7.33% (inactive).

With `O=C(CCC(=O)N1C[C@H]2C[C@@H](C1)c1cccc(=O)n1C2)NCc1ccccc1C(F)(F)F`, the inhibition is -3.58% (inactive).

Take `CNCC(O)c1cc(F)c(OCc2ccccc2)c(OCc2ccccc2)c1F` (stereo not given): the inhibition is -16.5% (inactive).

In the case of `CC(Cc1ccccc1)NCCC(c1ccccc1)c1ccccc1` (stereo not given), the inhibition was -11.9% (inactive).

On to `C/C(=N/O)c1ccc2ccc3ccccc3c2c1`, for which the inhibition is 99.1% (active).

Regarding `Cc1cccc2c(CCN)c[nH]c12`, the inhibition was -8.02% (inactive).

For the molecule `CCC(=O)c1ccc(OCC(=O)N2CCN(CC(=O)Nc3ccc(C)cc3)CC2)cc1`, the inhibition is -2.33% (inactive).

As for `CN(C)c1nc(N(C)C)nc(N(C#N)CCCl)n1`, the inhibition was 96.2% (active).

As to `COc1ccc(NC(=O)N2CCC3(CC2)OCCO3)c(OC)c1`, the inhibition was -26.4% (inactive).

As to `O=c1c2ccccc2nc(/C=C/c2ccco2)n1-c1ccccc1O`, the inhibition was 47.2% (inactive).

Take `COC(=O)C1=C(c2c(C)noc2C)C[C@@H]2CC[C@H]1N2C(=O)NCc1ccc2c(c1)OCO2`: the inhibition is -6.31% (inactive).

As to `NCCc1c[nH]c2ccc(O)cc12`, the inhibition was 95.8% (active).

As to `COC(=O)C1=C(c2ccccc2OCc2ccccc2)C[C@@H]2CC[C@H]1N2C(=O)NCc1ccc(OC)cc1`, the inhibition was -2.59% (inactive).

Take `CCN1CCN(c2nc3c(c(=O)[nH]2)CCC3)CC1`: the inhibition was 2.56% (inactive).

As for `Fc1ccc(N2CCN(Cc3ccc4c(c3)OCO4)CC2)cc1`, the inhibition is 76.3% (active).

Turning to `COC(=O)C1=C(c2cc3ccccc3o2)C[C@@H]2CC[C@H]1N2C(=O)NC1CCCCC1`, the inhibition is 0.528% (inactive).

For the molecule `c1ccc(CCN2CCC3(CC2)OCCO3)cc1`, the inhibition was 0.745% (inactive).

Turning to `COc1ccc2c(c1)[C@]13CCCCC1C(C2)N(C)CC3` (stereo not given in full), the inhibition is -0.421% (inactive).

Take `C[C@]12CCC3C(CC[C@H]4C[C@@H](O)CC[C@]34C)C1C[C@@H](O)[C@H]2O` (stereo not given in full): the inhibition was 2.15% (inactive).

In the case of `COc1ccc(-c2nc(CS(=O)CC(=O)N3CCC4(CC3)OCCO4)c(C)o2)cc1` (stereo not given), the inhibition was 98.9% (active).

Regarding `COc1cccc(N2C(=O)NC(=O)/C(=C\c3cn(C)c4ccccc34)C2=O)c1`, the inhibition is -2.44% (inactive).

As for `COC(=O)C1=C(c2cc3ccccc3s2)C[C@@H]2CC[C@H]1N2C(=O)NCc1cccc2ccccc12`, the inhibition is -1.91% (inactive).

With `COC(=O)C1=C(c2ccc(-c3ccccc3)c(F)c2)C[C@@H]2CC[C@H]1N2C(=O)NCc1ccc(F)cc1`, the inhibition is -0.106% (inactive).

`C/C(CCc1c[nH]c2ccccc12)=N\O`: the inhibition is 98.1% (active).

As to `Cc1ccnc(-n2c(C)cc(/C=C3\C(=O)NC(=S)N(C)C3=O)c2C)c1`, the inhibition is 97.1% (active).

Take `COC(=O)C1=C(c2ccc(F)cc2F)C[C@@H]2CC[C@H]1N2C(=O)NC1CC1`: the inhibition is -1.47% (inactive).

In the case of `Cc1cc(/C=C2/C(=O)NC(=O)N(Cc3ccco3)C2=O)c(C)n1-c1ccc(C(=O)O)cc1`, the inhibition was 97.6% (active).

Regarding `Cc1ccc(-n2c(C)cc(/C=C3\C(=O)NC(=O)N(C)C3=O)c2C)cc1C`, the inhibition was -26% (inactive).

On to `CN1CCc2cc3c(cc2[C@H]1[C@@H]1OC(=O)c2c1ccc1c2OCO1)OCO3`, for which the inhibition was -8.76% (inactive).

With `c1cncc(CNCCc2c[nH]c3ccccc23)c1`, the inhibition was 10% (inactive).

For `COC(=O)C1=C(c2ccc(C(C)=O)cc2)C[C@@H]2CC[C@H]1N2C(=O)NCCNC(C)=O`, the inhibition was 4.07% (inactive).

Turning to `Cc1cc(C=C2C(=O)NC(=O)NC2=O)c(C)n1-c1ccncc1`, the inhibition was 20.8% (inactive).

Regarding `COC(=O)C1=C(c2ccc(F)cc2OCc2ccccc2)C[C@@H]2CC[C@H]1N2C(=O)NCc1ccc(Cl)cc1`, the inhibition is 0.0344% (inactive).

With `O=C(Cc1ccccc1[N+](=O)[O-])N1CCN(Cc2ccc3c(c2)OCO3)CC1`, the inhibition was -25.4% (inactive).

For the molecule `Oc1cc2c(cc1CN1CCN(c3ccccc3)CC1)OCO2`, the inhibition is 60.4% (inactive).

Take `O=C1NC(=O)N(Cc2ccco2)C(=O)/C1=C\c1ccc(-c2ccc(F)cc2)o1`: the inhibition was 13.9% (inactive).

With `C=CC12CN(C)[C@@H]3C4CO[C@H](C[C@H]41)[C@]1(C(=O)Nc4ccccc41)[C@@H]32` (stereo not given in full), the inhibition is -7.63% (inactive).

Consider `CC(=O)NC(=O)NC(C)Cc1ccccc1` (stereo not given), for which the inhibition was 99.2% (active).

`O=c1[nH]c(O)c(C=Nc2cc(F)cc(F)c2)c(=O)[nH]1`: the inhibition is -1.04% (inactive).

For the molecule `COC(=O)C1=C(c2ccc(F)cc2OCc2ccccc2)C[C@@H]2CC[C@H]1N2C(=O)NCc1ccc(OC)c(OC)c1`, the inhibition is -0.52% (inactive).

Consider `COC(=O)C1=C(c2ccc3ccccc3c2)C[C@@H]2CC[C@H]1N2C(=O)NCCO`, for which the inhibition was -28.8% (inactive).

Consider `COC(=O)C1=C(c2cccc(OCc3ccccc3)c2)C[C@@H]2CC[C@H]1N2C(=O)NCc1ccc(Br)cc1`, for which the inhibition is -3.06% (inactive).

Usually inhibition stands for the relative decrease from the control value, in per cent.

(Values after PubChem BioAssay AID485317 (Broad Institute, 2010).)
